A selection: hits, their analogues and other compounds. The true share with any hit is near 6.8%.
C diff growth = C. difficile growth inhibition. Clostridium difficile clinical isolate growth, OD600, 24 h; active compounds read low. growth activity, negative = inhibition, % at 16 µg/mL (by protocol). hit rate 0.25% among 86,000. AID 1259249;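 active means mean growth activity at or below -80% and every replicate also at or below -80%; inconclusive means mean at or below -80% but some replicate above -80%; inactive means mean growth activity above -80%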;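 further: 0% = DMSO wells and -100% = levofloxacin 16 µg/mL wells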
T cruzi growth-1 = T. cruzi proliferation inhibition | T. cruzi beta-gal in NIH3T3, GalScreen luminescence, 90 h | inhibition, % at 8.34 µM | hit rate 5.9% among 77,000;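 active means mean inhibition above about 93%, with at least 55% of replicates each passing it, limit read from the data, passing the limit was not always enough; inconclusive means only one of those two conditions holds; inactive means neither condition holds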
Pf Dd2 growth = P. falciparum Dd2 growth inhibition | SYBR Green, 72 h; active compounds read low | activity change, % at 10 µM | hit rate 2.3% among 94,000; in the data active means activity change below about -80%; inconclusive means no clear call, values can overlap the other calls
T cruzi growth-2 = blocks T. cruzi growth in NIH3T3 host cells | shares compounds with T cruzi growth-1 | T. cruzi beta-gal in NIH3T3, GalScreen luminescence, 90 h | inhibition, % at 8.35 µM | hit rate 72% among 5,600;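 active means mean replicate inhibition above about 95% and at least 55% of replicates individually reaching it, limit read from the data; inconclusive means only one of the two criteria is met; inactive means neither criterion is met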
T cruzi growth-3 = Trypanosoma cruzi proliferation inhibition; shares compounds with T cruzi growth-1; T. cruzi beta-gal in NIH3T3, GalScreen luminescence, 90 h; inhibition, % at 2.09 µM; hit rate 21% among 5,600; AID 651740;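 active means mean inhibition above about 95%, with at least 55% of replicates also reaching it, limit read from the data; inconclusive means meets just one of the two conditions; inactive means meets neither condition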;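 further: plate controls were neutral control median for no effect and positive control median for full effect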
NIH3T3 tox = cytotoxicity in mouse NIH/3T3 fibroblasts; shares compounds with T cruzi growth-1; NIH/3T3 viability, CellTiter-Glo ATP luminescence, 90 h; cytotoxicity (signal decrease), % at 8.35 µM; hit rate 14% among 5,600;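 active means mean signal decrease across replicates above about 35% based on untreated-well scatter, with enough replicates individually passing, limit read from the data; inconclusive means no rule stated though some were filed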;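 further: 0% = median of neutral control wells and 100% = median of positive control wells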
NIH3T3 tox 2 = NIH/3T3 (mouse) viability loss. inhibition, % at 24.9 µM. hit rate 56% among 5,600. shares compounds with T cruzi growth-1. NIH/3T3 viability, CellTiter-Glo ATP luminescence, 90 h;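 active means mean loss of cell viability signal at or above a set limit, and enough replicates individually reaching it; inconclusive means meets only the mean limit or only the replicate share; inactive means meets neither condition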;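 further: 0% = median of neutral control wells and 100% = median of positive control wells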
Starred values were filed as active, the others as inactive; ? = inconclusive; nt = no result shown; ! = a repeat was not active.

SMILES	C diff growth	T cruzi growth-1	Pf Dd2 growth	T cruzi growth-2	T cruzi growth-3	NIH3T3 tox	NIH3T3 tox 2
CC(C)NC(=O)Nc1ccc2c(c1)C(=O)N([C@@H](C)CO)C[C@@H](C)[C@@H](CN(C)C(=O)Nc1ccc(F)cc1)O2	-5.8	18.9	21.3	nt	nt	nt	nt
COc1ccc(NC(=O)N2CCCCN3[C@H](C2)[C@@H](c2ccc(C#Cc4ccccn4)cc2)[C@@H]3CO)cc1	-1.2	103.1*	-15.7	102.7*	94.2	8.8	37.5*
COCC(=O)N(C)C[C@@H]1Oc2cc(C#Cc3ccccc3)ccc2S(=O)(=O)N([C@H](C)CO)C[C@H]1C	-12.0	71.3	-77.0	nt	nt	nt	nt
COc1ccc(CN2CC3(CCN(C(=O)C4CCC4)CC3)c3c(n(C)c4cc(OC)ccc34)[C@H]2CO)cc1	1.9	nt	-43.8	nt	nt	nt	nt
C[C@@H]1CN([C@H](C)CO)C(=O)Cc2cc(N(C)C)ccc2O[C@H]1CN(C)S(=O)(=O)c1ccccc1	-0.8	17.2	7.3	nt	nt	nt	nt
C/C=C/c1cnc2c(c1)C(=O)N([C@@H](C)CO)C[C@H](C)[C@H](CN(C)Cc1ccccc1F)O2	-2.2	nt	4.5	nt	nt	nt	nt
COc1cc(CN2CC3(CCN(C(=O)Nc4c(C)noc4C)CC3)c3c([nH]c4cc(OC)ccc34)[C@H]2CO)cc(OC)c1	1.4	nt	-54.2	nt	nt	nt	nt
N#Cc1cccc(-c2ccc3c(c2)[C@@H]2[C@@H](CCN2S(=O)(=O)c2ccccc2F)[C@@H](CO)N3)c1	-1.4	106.5*	16.4	98.9*	104.9*	15.2	73.4*
O=S(=O)(c1ccc(F)cc1)N1CCCCN2[C@H](CO)[C@@H](c3ccc(C#CC4CC4)cc3)[C@H]2C1	14.9	93.7	-52.3	nt	nt	nt	nt
C[C@H](CO)N1C[C@H](C)[C@@H](CN(C)C(=O)Nc2ccccc2)OCc2ccccc2-c2c(n(C)c3ccccc23)C1=O	nt	72.4	-69.3	nt	nt	nt	nt
C[C@@H]1CN([C@H](C)CO)C(=O)c2cc(NC(=O)C3CCCCC3)ccc2O[C@@H](C)CCCCO[C@H]1CN(C)S(=O)(=O)c1ccccc1	-3.8	26.8	-67.3	nt	nt	nt	nt
C[C@@H]1CN([C@H](C)CO)S(=O)(=O)c2ccc(C#Cc3cccc(F)c3)cc2O[C@H]1CN(C)S(=O)(=O)c1ccccc1F	2.7	111.0*	-76.0	109.0*	106.2*	31.5	35.2*
CN(C)C(=O)c1cccc(-c2ccc([C@H]3[C@@H](CO)N(C(=O)C4CCC4)[C@H]3C#N)cc2)c1	-4.9	103.6*	-52.4	72.3	31.9	10.6	10.1
COc1ccc2c3c(n(C)c2c1)[C@H](CO)N(Cc1ccccc1OC)CC31CCN(CC2CC2)CC1	15.1	nt	-66.3	nt	nt	nt	nt
C[C@@H]1CN([C@@H](C)CO)C(=O)c2cc(-c3ccccc3F)cnc2O[C@H]1CN(C)Cc1ccc(F)cc1	2.8	60.5	-6.3	nt	nt	nt	nt
C[C@@H]1CN([C@@H](C)CO)C(=O)c2cc(NC(=O)Nc3ccc(C(F)(F)F)cc3)ccc2O[C@@H]1CN(C)Cc1ccc(-c2ccccc2)cc1	70.6	120.4*	-22.9	101.6*	97.8*	55.8*	103.2*
C[C@H]1CN([C@@H](C)CO)C(=O)c2c(c3ccccc3n2C)-c2ccccc2CO[C@@H]1CN(C)Cc1cccc(F)c1	16.0	nt	-74.8	nt	nt	nt	nt
COc1ccc(NC(=O)Nc2ccc3c(c2)C(=O)N([C@H](C)CO)C[C@@H](C)[C@H](CN(C)S(=O)(=O)c2ccccc2)OCCCC[C@H](C)O3)cc1	-17.9	-2.5	-18.3	nt	nt	nt	nt
OC[C@@H]1[C@H](c2ccc(-c3ccccc3)cc2)[C@H]2CN(Cc3cncnc3)CCCCN12	-2.9	100.8*	5.5	?	79.9	13.0	52.5*
C[C@H](CO)N1C[C@H](C)[C@@H](CN(C)C(=O)Nc2ccc3c(c2)OCO3)Oc2ncc(-c3cncnc3)cc2C1=O	4.3	104.4*	-0.7	15.3	-24.5	-5.8	7.7
C[C@H](O)C#Cc1ccc([C@@H]2[C@H](CO)N3CCCCN(S(=O)(=O)Cc4ccccc4)C[C@@H]23)cc1	-5.2	16.9	-19.9	nt	nt	nt	nt
C[C@H](CO)N1C[C@H](C)[C@H](CN(C)C(=O)C2CCCCC2)Oc2cc(-c3ccc(F)cc3)ccc2S1(=O)=O	-4.9	118.9*	-29.8	110.3*	70.5	?	99.5*
O=C(Nc1cccc(Cl)c1)N1C[C@@H]2[C@H](c3ccccc31)[C@H](CO)N2C(=O)C1CCCC1	1.4	6.6	0.8	nt	nt	nt	nt
C[C@H]1CN([C@@H](C)CO)S(=O)(=O)c2ccc(C3=CCCCC3)cc2O[C@H]1CN(C)S(=O)(=O)c1ccc(F)cc1	13.6	125.4*	-83.1*	108.8*	104.6*	-10.0	49.7*
C[C@H](CO)N1C[C@H](C)[C@@H](CN(C)Cc2ccccc2)Oc2ncc(C#Cc3ccccn3)cc2C1=O	-3.5	94.7	-30.3	nt	nt	nt	nt
SMILES	C diff growth	T cruzi growth-1	Pf Dd2 growth	T cruzi growth-2	T cruzi growth-3	NIH3T3 tox	NIH3T3 tox 2
CC(C)CC#Cc1ccc2c(c1)O[C@H](CN(C)C(=O)Nc1ccccc1)[C@@H](C)CN([C@H](C)CO)S2(=O)=O	-8.3	116.9*!	-47.4	107.1*	32.0	-14.4	?
COCc1cn(CC[C@H]2CC[C@H](NC(=O)Nc3ccc(C(F)(F)F)cc3)[C@@H](CO)O2)nn1	7.0	10.6	-13.9	nt	nt	nt	nt
COc1ccc(S(=O)(=O)N(C)C[C@H]2Oc3cc(C#CC4CC4)ccc3S(=O)(=O)N([C@@H](C)CO)C[C@@H]2C)cc1	0.7	102.4*	-73.4	96.5*	90.8	52.8*	67.3*
C[C@@H]1CN([C@@H](C)CO)S(=O)(=O)c2ccc(C3=CCCC3)cc2O[C@H]1CN(C)Cc1ccncc1	-3.8	114.2*	-64.9	96.8*	102.1*	50.0*	102.1*
C[C@H]1CN([C@@H](C)CO)S(=O)(=O)c2ccc(-c3cccc(C#N)c3)cc2O[C@@H]1CN(C)C(=O)Nc1ccccc1F	1.3	?	-56.2	87.6	80.9	33.9	61.1*
CC(C)NC(=O)N(C)C[C@H]1Oc2cc(C3=CCCC3)ccc2S(=O)(=O)N([C@@H](C)CO)C[C@@H]1C	-5.0	38.7	2.2	nt	nt	nt	nt
COc1ccc(NC(=O)Nc2ccc3c(c2)C(=O)N([C@@H](C)CO)C[C@@H](C)[C@@H](CN(C)S(=O)(=O)c2ccc(C)cc2)OCCCC[C@@H](C)O3)cc1	nt	97.3*	-59.9	103.8*	30.8	-24.4	-11.5
COc1ccc2c3c([nH]c2c1)[C@@H](CO)N(Cc1ccccc1F)CC31CN(CC2CC2)C1	23.3	nt	-62.3	nt	nt	nt	nt
COc1ccc(-c2cn(CC[C@@H]3CC[C@H](NC(=O)CCN4CCCCC4)[C@H](CO)O3)nn2)cc1	nt	-5.0	1.5	nt	nt	nt	nt
CCCC(=O)N1CCC2(CC1)CN(C(=O)Nc1cccc(F)c1)[C@@H](CO)c1c2c2ccc(OC)cc2n1C	-16.7	nt	-64.2	nt	nt	nt	nt

Source: PubChem (Broad Institute)
